Many of the other results were omitted from the sample, so hits are more common in it than they were.
LmPK inhibitor: inhibitors of Leishmania mexicana pyruvate kinase; AID 1721; Potency, µM (highest dose often 57.5 µM), for inactives: at the top dose activity change, negative = inhibition, usual class: inhibitors; Q27686; hit rate 0.37% among 290,000; purified LmPK, Kinase-Glo ATP luminescence, 1 h; also: potency is read from the fitted curve at half-maximal effect; % is scaled to controls: 0 for no effect and ±100 for the full control effect
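Pyruvate kinase activity monitored as ATP production (luciferase luminescence). Conditions: 0.1 nM enzyme, 0.5 mM PEP, 0.1 mM ADP, 1 h, RT; normalized against uninhibited and no-enzyme wells.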
Shiga inhibitor: inhibitors of Shiga toxin in Vero cells; AID 2315; inhibition, % at 38.7 µM; hit rate 9.2% among 290,000; Vero cells, Shiga toxin protein synthesis inhibition reporter; in the data active = inhibition mostly above about 28%, no sharp cut-off; inactive = mostly below about 43%; also: 0% is about no effect
Giardia FBPA inh: blocks Giardia fructose-bisphosphate aldolase activity. A8B2U2. hit rate 0.71% among 290,000. Potency, µM (doses to about 59.6 µM), inactives show top-dose activity, negative = inhibition, hits mostly inhibitors. purified Giardia FBPA. AID 2451; also: potency is read from the fitted curve at half-maximal effect; % is scaled to controls: 0 for no effect and ±100 for the full control effect; nearly all actives have a fitted effect of over 55% in size
Target sequence (A8B2U2 whole entry, looked up): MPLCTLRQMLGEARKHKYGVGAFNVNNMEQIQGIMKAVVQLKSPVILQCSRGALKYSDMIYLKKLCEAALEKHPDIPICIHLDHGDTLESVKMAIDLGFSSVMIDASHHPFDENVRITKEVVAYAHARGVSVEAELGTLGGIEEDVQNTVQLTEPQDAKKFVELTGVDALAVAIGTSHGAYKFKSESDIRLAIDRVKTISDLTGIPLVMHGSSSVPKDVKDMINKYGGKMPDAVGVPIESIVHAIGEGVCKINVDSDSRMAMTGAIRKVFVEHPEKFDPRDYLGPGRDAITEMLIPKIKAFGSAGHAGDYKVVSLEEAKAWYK
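Giardia FBPA (40 nM reagent) was preincubated 10 min at RT with compound (up to 57.5 uM final), then substrate plus GAPDH/TPI/NAD/arsenate coupling system with diaphorase/resazurin was added; resorufin fluorescence (525/598 nm) was read after 20 min.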
Cycloheximide cs: counter-screen for Shiga toxin inhibitors: cycloheximide protein synthesis inhibition; cell reporter, cycloheximide protein synthesis inhibition counterscreen; max response, %; hit rate 12% among 300,000; AID 2314; in the data active = max response mostly above about 13%, no sharp cut-off; inactive = mostly below about 14%; also: read at 38.3 µM for the half of the compounds with a filed dose; 0% is about no effect
Sm TGR inh: inhibitors of Schistosoma mansoni thioredoxin glutathione reductase | Q962Y6 | purified TGR, DTNB reduction, TNB absorbance 405 nm | Potency, µM (titrated, usually from 114 µM), for the others: at the top dose activity change, negative = inhibition, usual class: inhibitors | hit rate 3% among 360,000 | AID 485364; also: potency is read from the fitted curve at half-maximal effect; % is scaled to controls: 0 for no effect and ±100 for the full control effect; nearly all actives have a fitted effect of over 60% in size
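TGR 20 nM + NADPH 100 uM (dispensed conc.), cpd preinc 15 min RT; start with NADPH (500 uM addition) then DTNB (15 mM addition). Kinetic TNB absorbance, 405 nm filter. Four-parameter Hill fit across titration.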
Tb PYK inh: inhibitors of Trypanosoma brucei pyruvate kinase | hit rate 0.12% among 410,000 | Potency, µM (highest dose often 76.8 µM), for the others: at the top dose activity, negative = inhibition, actives largely listed as inhibitors | TbPYK enzyme, Kinase-Glo Plus ATP luminescence, 45 min; also: potency is read from the fitted curve at half-maximal effect; % is scaled to controls: 0 for no effect and ±100 for the full control effect; nearly all actives have a fitted effect of over 50% in size
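In this concentration-response screen, enzyme-free wells defined baseline while DMSO plates tracked drift. Each reaction combined TbPYK, substrate, compound and 130 uM ADP for 45 min at room temperature. Kinase-Glo Plus luminescence gave the signal.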
Numbers without * were called inactive; u = inconclusive; x = not tested or not shown. Unless noted, calls follow the shape of the dose curve; as a rule, active = well fitted curve in the direction sought with a large enough effect; inconclusive = small, poorly fitted or top-dose-only effect, or another doubt; inactive = no such curve, though single readings can be large; an effect the other way counts as inactive or inconclusive.

SMILES	LmPK inhibitor	Shiga inhibitor	Giardia FBPA inh	Cycloheximide cs	Sm TGR inh	Tb PYK inh
Clc1ccc(-c2noc(CN3CCOCC3)n2)cc1	3.1%	68.5*	4.2%	56.6*	-28.3%	-8.9%
COc1ccc(CC(=O)Nc2nnc3n2CCS3)cc1	x	x	x	x	0.1%	-9.2%
CCOC(=O)CCc1c(C)nc(SCC(=O)O)c(C#N)c1C	26.2%	-11.1	0.6%	1.1	5.1%	31.6µM*
CCCN(CCC)C[C@@H]1CCCCN1CCNC(=O)N1c2ccccc2C(=O)Nc2cccnc21	x	x	8.7%	x	x	x
Cc1cc2c(s1)c1cnn(Cc3cc(C(F)(F)F)cc(Cl)c3F)c(=O)c1n2C	x	14.8	x	3.8	x	x
O=[N+]([O-])c1cc2c(cc1/C=N/n1c(-c3ccccc3)n[nH]c1=S)OCO2	13.3%	55.0*	5.4%	43.1*	9.0%	u
O=C(Nc1ccc2oc(-c3ccccc3)nc2c1)c1ccc2ccccc2c1	x	x	x	x	0.5%	0.8%
CCCCC(=O)N1CCc2cc(OC)c(OC)cc2C1COc1ccc(C(=O)OCC)cc1 (centres undefined)	x	x	x	x	2.0%	-5.4%
COC(=O)c1cccc(C(=O)Nc2ccc(C)cc2)n1	-28.0%	79.8*	-4.0%	44.9*	-8.3%	-1.1%
CC(C)c1ccc(/C=C/C(=O)Nc2nncs2)cc1	-8.7%	32.9*	0.7%	48.8*	-7.6%	-7.8%
COC(=O)c1cc(-c2c(-c3ccc4c(c3)OCO4)noc2-c2ccsc2)cc([N+](=O)[O-])c1	4.1%	30.4	1.0%	24.6*	-17.9%	3.5%
O=C(/C=C/c1ccccc1)NC(=S)NNC(=O)Cc1cccs1	3.9%	13.3	u	9.1	-9.9%	-1.8%
O=C(Nc1nccs1)c1ccc(COc2ccccc2Br)o1	1.3%	53.0*	-4.8%	41.2*	-8.2%	1.3%
CCCOc1ccc(N2C(=O)CC(N(Cc3ccccc3)N=O)C2=O)cc1 (centres undefined)	3.8%	29.5	-2.5%	6.2	5.8%	1.9%
COc1ccccc1-c1nnc(C2CCN(S(=O)(=O)c3ccccc3)CC2)o1	x	x	x	x	34.1%	-11.7%
COc1ccc(S(=O)(=O)n2nc(OC(=O)c3ccc(C)cc3)cc2N)cc1	1.0%	56.0	9.3%	27.4*	-25.6%	-0.8%
Cc1ccc(C(=O)N=c2sccn2C)cc1S(=O)(=O)N1CCOCC1	x	x	x	x	-1.0%	-6.5%
O=c1cnnc(N/N=C/c2cccs2)[nH]1	2.3%	-6.1	u	0.6	13.9%	-8.4%
Cc1ccc(OCC(=O)Nc2ccc([N+](=O)[O-])cc2)cc1	-1.8%	-7.8	-0.5%	-0.3	-2.5%	2.3%
CCOc1ccc(CNC(=O)Cn2nc(C)n3cccc3c2=O)cc1	x	x	x	x	7.2%	6.3%
CCS(=O)(=O)N1CCN(c2ccccc2F)CC1	-7.7%	-16.6	-1.5%	-1.2	7.7%	-12.4%
Nc1cccnc1Oc1ccc(F)cc1	-2.1%	25.2	1.0%	14.0*	1.9%	1.9%
Clc1ccc(OCc2nc(-c3ccncc3)no2)cc1	-4.7%	36.1	-7.1%	31.0*	-1.5%	4.8%
Cc1oc(-c2ccccc2)cc1C(=O)Nc1cccc2ccccc12	1.3%	13.1	12.8%	16.3*	0.0%	5.2%
O=C(C1CC1)N(Cc1ccco1)c1nc(-c2ccccc2)cs1	-10.7%	4.9	-8.9%	8.3*	31.6µM*	-2.6%
SMILES	LmPK inhibitor	Shiga inhibitor	Giardia FBPA inh	Cycloheximide cs	Sm TGR inh	Tb PYK inh
COc1ccc(NC(=O)CN2CCN(CC#N)CC2)cc1	-5.3%	x	-12.4%	-2.2	-7.7%	3.8%
Fc1cccc(NCCc2c[nH]c3ccccc23)n1	7.0%	40.4	-16.0%	37.3*	-19.2%	-2.0%
CCOC(=O)C1(Cc2cccc(OC)c2)CCN(Cc2cnc(C)s2)CC1	-0.5%	19.9	-15.9%	0.3	-22.1%	3.3%
Cc1cc(=O)oc(C)c1C(=O)NNC(=O)C1(C)CC1Br (centres undefined)	0.7%	-4.5	6.7%	-1.5	2.2%	-2.3%
CC1CCc2c(C(=O)Nc3nccs3)csc2C1 (centres undefined)	0.7%	69.1*	-0.7%	37.1*	7.4%	4.0%
Cn1c2ccccc2c(=O)c2cc(C#Cc3ccc(N)cc3)ccc21	-0.6%	38.6*	-25.4%	40.9*	1.5%	1.2%
CCC1Sc2ccc(S(=O)(=O)CCC(=O)NCc3ccco3)cc2NC1=O (centres undefined)	-2.9%	-6.9	-2.6%	36.8	31.6µM*	-6.5%
CC(=O)Nc1ccccc1C(=O)OCc1cccc(F)c1	2.5%	42.0	-0.5%	25.8*	-1.9%	-23.6%
Cc1csc(NC(=O)c2sccc2C)n1	14.1µM*	90.9*	-4.9%	59.4*	-0.9%	-27.5%
O=C(NC(=S)NCc1ccc(F)cc1)c1ccccc1	3.5%	8.1	-0.8%	6.1	17.8µM*	-9.1%
N#Cc1ccc(CN2CC3(CCN(C(=O)c4csnn4)CC3)C2)cc1	x	x	5.5%	x	x	5.0%
O=C(NC1CCSc2ccccc21)c1cc(S(=O)(=O)N2CCOCC2)ccc1F (centres undefined)	-6.8%	2.7	x	-2.1	-21.3%	-5.9%
CC1CCc2c(C(=O)NCc3ccccn3)csc2C1 (centres undefined)	1.5%	160.9*	-2.7%	65.5*	-9.4%	u
O=C(Nc1cccc(Cl)c1)c1cnc[nH]1	-1.7%	74.7*	13.2%	54.5*	1.5%	3.9%
COc1ccc(C(=O)Nc2ccc(C(=O)c3ccccc3)cc2)cc1	x	x	x	x	x	-11.7%
COc1cc2cc(C(=O)N(C)Cc3ccccc3)[nH]c2cc1OC	-1.1%	4.7	-0.7%	-4.2	12.4%	7.9%
COc1cccc(NC(=O)Nc2ccc3nc(C)c(C)nc3c2)c1	0.1%	10.4	9.2%	10.4	-0.6%	4.4%
COc1cc(/C=N/NC(=O)c2cc(C)oc2C)ccc1O	-0.8%	27.9	0.0%	8.6	-2.0%	2.1%
COc1cccc(NC(=O)Cn2nnc(-c3nc(-c4ccccc4)no3)c2N)c1	x	x	x	x	7.5%	7.4%
O=c1c2c(nc3cc(-c4cccc(Cl)c4)[nH]n13)CCC2	-10.1%	52.3*	-29.4%	22.6	u	-2.3%
CC(C)Oc1ccc(CNS(=O)(=O)c2ccc(-c3cc(C(F)(F)F)on3)s2)cc1	x	x	x	x	15.5%	1.8%
CC(=O)O[C@H]1CC(C)(C)C(=C=C/C(C)=C/C=C/C(C)=C/C=C/C=C(C)/C=C/C=C(\C)C(=O)C[C@@]23O[C@]2(C)C[C@@H](O)CC3(C)C)[C@](C)(O)C1	0.7%	2.0	-6.2%	-1.7	3.16µM*	-1.7%
COc1ccc(NC(=O)CSc2ccccn2)cc1	4.1%	61.6*	-5.2%	49.3*	-6.1%	3.2%
COc1ccc(NC(C)=O)c([N+](=O)[O-])c1[N+](=O)[O-]	x	x	x	x	x	4.5%
CCOC(=O)CNc1nnc(SCC(=O)OCC)[nH]c1=O	-0.7%	8.1	6.5%	-4.4	56.2µM*	-19.7%
O=C(Nc1ccc(OC(F)(F)F)cc1)Nc1cccc([N+](=O)[O-])c1	6.2%	58.0*	-14.0%	18.4*	-10.0%	-3.0%

Assay outcomes deposited in PubChem by National Center for Advancing Translational Sciences (NCATS).
